Reference: PubChem BioAssay AID1159580 (chemical genetic matrix, 2015)
Several values for one entry are separate records, joined by “and”; a condition that tells them apart may be missing. Equal entries are not always repeated. Screen size: about 5,500 compounds; about 2,000 (36%) were called active. Not shown: some 18% with an inconclusive outcome. Cut-off read from the data, not from the text of the source: active = normalized growth mostly below about 0.91 (no sharp cut-off); inconclusive = no clear call, values can overlap the other calls; inactive = mostly above about 0.92. This is one part of the list.

Test: chemical genetic growth profiling, strain panel (AID 1159580);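 note: tested at 20 µM; growth read once vehicle control cultures reached saturation at 30 °C; 1 = growth at the plate median or of vehicle wells; lower values mean less growth of the strain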
Details: S. cerevisiae deletion strains, growth OD

Measured: normalized growth

CN1C[C@H](C(=O)N[C@]2(C)O[C@@]3(O)[C@@H]4CCCN4C(=O)[C@H](Cc4ccccc4)N3C2=O)C[C@@H]2c3cccc4[nH]cc(c34)C[C@H]21
active: locus YGR252W, strain gcn5, stronger effect = lower value 0.741
inactive: locus YAL013W, strain DEP1, stronger effect = lower value 0.96 | locus YAL021C, strain ccr4, stronger effect = lower value 0.95 | locus YAL026C, strain drs2, stronger effect = lower value 1.01 | locus YAL030W, strain snc1, stronger effect = lower value 0.984 | locus YBL061C, strain skt5, stronger effect = lower value 0.996 | locus YBR009C, strain hhf1, stronger effect = lower value 1.07 | locus YBR021W, strain FUR4, stronger effect = lower value 0.929 | locus YBR023C, strain chs3, stronger effect = lower value 1 | locus YBR171W, strain sec66, stronger effect = lower value 0.973 | locus YBR229C, strain ROT2, stronger effect = lower value 0.983 | locus YBR231C, strain swc5, stronger effect = lower value 0.987 | locus YBR279W, strain paf1, stronger effect = lower value 0.997 | locus YCL011C, strain gbp2, stronger effect = lower value 0.966 | locus YCL016C, strain dcc1, stronger effect = lower value 0.998 | locus YCL029C, strain bik1, stronger effect = lower value 0.973 | locus YCL061C, strain MRC1, stronger effect = lower value 0.998 | locus YCL069W, strain vba3, stronger effect = lower value 0.992 | locus YCR088W, strain abp1, stronger effect = lower value 0.994 | locus YDL005C, strain med2, stronger effect = lower value 0.997 | locus YDL035C, strain GPR1, stronger effect = lower value 1.01 | locus YDL040C, strain nat1, stronger effect = lower value 1 | locus YDL074C, strain BRE1, stronger effect = lower value 0.896 | locus YDL101C, strain DUN1, stronger effect = lower value 0.957 | locus YDL134C, strain PPH21, stronger effect = lower value 0.992 | locus YDL185W, strain tfp1, stronger effect = lower value 0.998 | locus YDL192W, strain arf1, stronger effect = lower value 0.988 | locus YDR001C, strain nth1, stronger effect = lower value 0.981 | locus YDR069C, strain doa4, stronger effect = lower value 0.987 | locus YDR101C, strain arx1, stronger effect = lower value 0.996 | locus YDR137W, strain rgp1, stronger effect = lower value 1.02 | locus YDR150W, strain NUM1, stronger effect = lower value 1 | locus YDR159W, strain sac3, stronger effect = lower value 1 | locus YDR162C, strain NBP2, stronger effect = lower value 0.987 | locus YDR195W, strain ref2 0.99 | locus YDR297W, strain sur2, stronger effect = lower value 0.981 | locus YDR318W, strain mcm21, stronger effect = lower value 0.97 | locus YDR334W, strain swr1, stronger effect = lower value 0.944 | locus YDR335W, strain msn5, stronger effect = lower value 0.992 | locus YDR388W, stronger effect = lower value 0.981 | locus YDR392W, strain spt3, stronger effect = lower value 0.871 | locus YDR502C, strain sam2, stronger effect = lower value 0.968 | locus YEL003W, strain gim4, stronger effect = lower value 0.99 | locus YEL037C, strain rad23, stronger effect = lower value 0.987 | locus YEL061C, strain CIN8 (second series), stronger effect = lower value 0.994 | locus YEL061C, strain CIN8, stronger effect = lower value 0.996 | locus YER015W, strain faa2, stronger effect = lower value 0.971 | locus YER016W, strain bim1, stronger effect = lower value 0.988 | locus YER110C, stronger effect = lower value 0.977 | locus YER111C, strain swi4, stronger effect = lower value 1.01 | locus YER155C, strain BEM2 (second series), stronger effect = lower value 0.964 | locus YER155C, strain BEM2, stronger effect = lower value 0.979 | locus YER167W, strain BCK2, stronger effect = lower value 0.981 | locus YFR010W, strain ubp6, stronger effect = lower value 0.997 | locus YGL078C, strain dbp3, stronger effect = lower value 0.982 | locus YGL086W, strain mad1, stronger effect = lower value 0.985 | locus YGL167C, strain pmr1, stronger effect = lower value 1 | locus YGL173C, strain kem1, stronger effect = lower value 0.993 | locus YGL227W, strain vid30, stronger effect = lower value 0.996 | locus YGL240W, strain doc1, stronger effect = lower value 0.938 | locus YGL248W, strain PDE1, stronger effect = lower value 0.945 | locus YGL253W, strain hxk2, stronger effect = lower value 0.98 | locus YGR078C, strain PAC10, stronger effect = lower value 0.947 | locus YGR135W, strain pre9, stronger effect = lower value 0.912 | locus YHR013C, strain ard1, stronger effect = lower value 0.971 | locus YHR027C, strain rpn1, stronger effect = lower value 0.967 | locus YHR030C, strain SLT2, stronger effect = lower value 0.994 and 1.01 | locus YHR079C, strain IRE1 (second series), stronger effect = lower value 0.977 | locus YHR079C, strain IRE1, stronger effect = lower value 1.01 | locus YHR094C, strain hxt1, stronger effect = lower value 0.98 | locus YHR129C, strain ARP1, stronger effect = lower value 0.983 | locus YHR142W, strain chs7, stronger effect = lower value 1 | locus YHR200W, strain rpn10, stronger effect = lower value 0.981 | locus YIL066C, strain RNR3, stronger effect = lower value 0.984 | locus YIL073C, strain SPO22, stronger effect = lower value 0.98 | locus YIL125W, strain kgd1, stronger effect = lower value 0.987 | locus YIR030C, strain dcg1, stronger effect = lower value 0.975 | locus YJL092W, strain hpr5, stronger effect = lower value 0.985 | locus YJL095W, strain BCK1 (second series), stronger effect = lower value 0.98 | locus YJL095W, strain BCK1, stronger effect = lower value 0.926 and 1.03 | locus YJL115W, strain asf1, stronger effect = lower value 0.983 | locus YJL129C, strain trk1, stronger effect = lower value 0.973 | locus YJL134W, strain LCB3, stronger effect = lower value 0.984 | locus YJL154C, strain vps35, stronger effect = lower value 0.982 | locus YJL164C, strain tpk1, stronger effect = lower value 1.02 | locus YJL166W, strain qcr8, stronger effect = lower value 0.94 | locus YJL168C, strain set2, stronger effect = lower value 0.98 | locus YJL187C, strain SWE1 (second series), stronger effect = lower value 0.941 | locus YJL187C, strain SWE1, stronger effect = lower value 0.986 | locus YJR043C, strain POL32, stronger effect = lower value 0.991 | locus YJR066W, strain TOR1, stronger effect = lower value 0.94
